Data: PubChem BioAssay (EPA / NIEHS)
Results filed as inconclusive are left out. The source made the active and inactive calls. How the source made its calls, unless noted: active means hit-call score of the fitted dose curve at least 0.9, where 1 is the maximum; inactive means score below 0.9.

Columns and labels:
[1] = molecular target: Cellular tumor antigen p53 (Homo sapiens) (UniProt P04637); assay: TOX21_p53_BLA_p2_ratio: Tox21 HCT-116 p53 Agonism Beta-lactamase Assay, Ratio, Phase 2 (AID 2283592; active means hit-call score of the fitted dose curve at least 0.9, where 1 is the maximum)
Chain of Cellular tumor antigen p53 (Homo sapiens) (P04637 whole entry, looked up): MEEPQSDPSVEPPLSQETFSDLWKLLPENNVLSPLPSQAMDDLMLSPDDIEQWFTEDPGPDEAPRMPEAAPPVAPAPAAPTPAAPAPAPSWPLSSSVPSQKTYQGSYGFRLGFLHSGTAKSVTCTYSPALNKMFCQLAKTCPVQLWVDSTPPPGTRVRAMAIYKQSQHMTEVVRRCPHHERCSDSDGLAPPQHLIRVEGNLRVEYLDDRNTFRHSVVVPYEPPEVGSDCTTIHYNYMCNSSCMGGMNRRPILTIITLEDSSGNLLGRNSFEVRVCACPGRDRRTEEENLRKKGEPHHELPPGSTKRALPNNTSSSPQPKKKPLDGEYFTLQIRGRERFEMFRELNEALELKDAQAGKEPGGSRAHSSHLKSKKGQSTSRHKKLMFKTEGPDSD
In short: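 HCT116 cells carrying a p53-responsive beta-lactamase reporter were plated, incubated 5 h at 37C, then dosed with compounds in DMSO (217-fold dilution) for 16 h. CCF4-AM substrate was added for 2 h at room temperature; the 460/530 nm emission ratio gave gain-of-signal activity relative to DMSO.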

[2] = molecular target: Cellular tumor antigen p53 (Homo sapiens) (UniProt P04637); assay: TOX21_p53_BLA_p3_ratio: Tox21 HCT-116 p53 Agonism Beta-lactamase Assay, Ratio, Phase 3 (AID 2283596; active means hit-call score of the fitted dose curve at least 0.9, where 1 is the maximum)
In short: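 HCT116 p53-bla cells (4000/well) given compound in DMSO (217-fold dilution) after 5 h, incubated 16 h at 37C. CCF4-AM substrate 2 h at room temperature; 460/530 nm emission ratio, gain fitted against DMSO.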

[3] = molecular target: Cellular tumor antigen p53 (Homo sapiens) (UniProt P04637); assay: TOX21_p53_BLA_p5_ratio: Tox21 HCT-116 p53 Agonism Beta-lactamase Assay, Ratio, Phase 5 (AID 2283599; active means hit-call score of the fitted dose curve at least 0.9, where 1 is the maximum)
In short: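 HCT-116 p53-bla cells (4000/well) plated 5 h, dosed with compound (217-fold DMSO dilution) for 16 h at 37 C; CCF4-AM substrate 2 h at room temperature. Activity is the 460/530 nm emission ratio (405 nm excitation), fitted in gain-of-signal direction versus DMSO.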

[4] = TOX21_p53_BLA_p5_viability: Viability Assessment in the Tox21 HCT-116 p53 Agonism Beta-lactamase Assay, Phase 5 (AID 2283600; active means hit-call score of the fitted dose curve at least 0.9, where 1 is the maximum)
In short: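 Cells were plated at 4000/well, rested 5 h at 37C, then given compounds in DMSO (217-fold dilution) for 16 h at 37C, 5% CO2. Following the CCF4-AM beta-lactamase read, CellTiter-Glo was added and luminescence was read after 30 min at room temperature.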

[5] = molecular target: Cellular tumor antigen p53 (Homo sapiens) (UniProt P04637); assay: TOX21_p53_BLA_p4_ratio: Tox21 HCT-116 p53 Agonism Beta-lactamase Assay, Ratio, Phase 4 (AID 2283601; active means hit-call score of the fitted dose curve at least 0.9, where 1 is the maximum)
In short: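 HCT-116 p53 beta-lactamase reporter cells (4000/well) preincubated 5 h, then compound (217-fold dilution of DMSO stock) for 16 h at 37C. CCF4-AM substrate added 2 h at room temperature; 460/530 nm emission ratio fitted upward versus DMSO.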

[6] = CCTE_Shafer_MEA_dev_firing_rate_mean: CCTE's Neural Network Formation Assay for Mean Firing Rate, Shafer Lab (AID 2284031)
In short: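 Developing rat cortical networks on MEA plates undergo 12-day compound exposure. Firing frequency, averaged across active electrodes, is integrated as area under the curve over four recording days, referenced to DMSO.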

[7] = CCTE_Shafer_MEA_dev_per_burst_spike_percent: CCTE's Neural Network Formation Assay for Percent of Spikes in a Burst, Shafer Lab (AID 2284032);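 further: fitted as a decrease in burst spike percentage below DMSO baseline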
In short: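 Rat primary cortical neurons on 16-electrode MEA wells, dosed from plating day 0 for 12 days with renewal on DIV 5 and 9; spikes-in-bursts percentage averaged over bursting electrodes, collapsed as AUC across days 5, 7, 9, 12; loss direction versus DMSO.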

[8] = CCTE_Shafer_MEA_dev_active_electrodes_number: CCTE's Neural Network Formation Assay for Number of Active Electrodes, Shafer Lab (AID 2284040; active means hit-call score of the fitted dose curve at least 0.9, where 1 is the maximum;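 further: potency for loss of active electrodes versus DMSO so lower counts are hits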)
In short: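 Rat cortical primary cultures, 1.5 x 10^5 cells/well, PEI-coated MEA, laminin drop. Continuous exposure DIV 0–12; full media/compound change DIV 5, 9. Readout: electrodes with mean firing ≥5 spikes/min; AUC across days; loss vs DMSO.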

[9] = CCTE_Shafer_MEA_dev_burst_rate: CCTE's Neural Network Formation Assay for Burst Rate, Shafer Lab (AID 2284042)
In short: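 Cells plated, treated day 0; recorded DIV 5, 7, 9, 12; fed and re-treated DIV 5, 9. Endpoint: bursts per recording time, active-electrode well mean, trapezoidal AUC, fitted in decreasing direction against DMSO baseline.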

[10] = CCTE_Shafer_MEA_dev_bursting_electrodes_number: CCTE's Neural Network Formation Assay for Number of Bursting Electrodes, Shafer Lab (AID 2284043; active means hit-call score of the fitted dose curve at least 0.9, where 1 is the maximum;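 further: potency is for loss of bursting electrodes relative to DMSO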)
In short: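 Primary rat cortical neurons plated on 16-electrode MEA wells, exposed from day 0 with compound renewed at DIV 5 and 9. Electrodes bursting ≥1 burst per 2 min counted on days 5, 7, 9 and 12; trapezoidal AUC across days, fitted for loss versus DMSO.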

[11] = CCTE_Shafer_MEA_dev_per_burst_interspike_interval: CCTE's Neural Network Formation Assay for Burst Interspike Interval, Shafer Lab (AID 2284044);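 further: mean spike spacing inside bursts as AUC over recordings on days 5 7 9 12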
In short: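 Rat cortical primary cultures, 16 electrodes/well; compound from plating, renewed with full media change DIV 5 and 9. Spikes via adaptive detector; per-burst ISI well-mean over active bursting electrodes; AUC of DIV 5/7/9/12 recordings; loss-direction fit vs DMSO.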

[12] = CCTE_Shafer_MEA_dev_burst_duration_mean: CCTE's Neural Network Formation Assay for Mean Burst Duration, Shafer Lab (AID 2284045)
In short: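 Primary rat cortical neurons on 48-well 16-electrode MEA plates, exposed from day 0 with renewal at DIV 5 and 9; spontaneous activity recorded on days 5, 7, 9, 12. Well-mean burst duration across bursting electrodes, collapsed as trapezoidal AUC; DMSO baseline.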

[13] = CCTE_Shafer_MEA_dev_interburst_interval_mean: CCTE's Neural Network Formation Assay for Mean Interburst Interval, Shafer Lab (AID 2284046);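 further: well-mean interburst interval of bursting electrodes as AUC over four recording days; curve fitted for decrease in interburst interval relative to DMSO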
In short: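 Developing rat cortical networks on 48-well MEAs receive compound from the day of plating. Burst intervals from each active electrode are averaged per well, and AUC over the recording days is fitted in the negative direction against DMSO.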

[14] = CCTE_Shafer_MEA_dev_inter_network_spike_interval_mean: CCTE's Neural Network Formation Assay for Mean Inter-network Spike Interval, Shafer Lab (AID 2284047)
In short: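 Rat cortical cultures, 1.5 x 10^5 cells/well on 48-well MEA plates; continuous exposure days 0–12, medium and compound refreshed DIV 5, 9. Mean time between consecutive network-spike peaks; AUC across DIV 5/7/9/12; DMSO baseline, negative fitting direction.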

[15] = CCTE_Shafer_MEA_dev_network_spike_number: CCTE's Neural Network Formation Assay for Number of Network Spikes, Shafer Lab (AID 2284048)
In short: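 Primary rat cortical neurons on PEI/laminin 48-well MEA plates, dosed from plating day 0 for 12 days, renewed at DIV 5 and 9. Network spike counts recorded DIV 5, 7, 9, 12, collapsed as trapezoidal AUC; DMSO baseline.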

[16] = CCTE_Shafer_MEA_dev_network_spike_peak: CCTE's Neural Network Formation Assay for Mean Number of Electrodes in Network Spike, Shafer Lab (AID 2284049)
In short: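 Network-spike peak electrode count from recordings on days 5, 7, 9 and 12 was combined as trapezoidal area under the curve. Rat cortical cultures were treated continuously from plating, with compound renewed at each feed (DIV 5, 9); fits versus DMSO.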

[17] = CCTE_Shafer_MEA_dev_spike_duration_mean: CCTE's Neural Network Formation Assay for Mean Spike Duration, Shafer Lab (AID 2284051);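 further: mean network spike duration pooled as area under curve over DIV 5 to 12 recordings; potency for a decrease in mean network spike duration versus DMSO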
In short: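 Readout is the average length of network spikes, clustered firing across electrodes, summed over DIV 5, 7, 9 and 12 as area under the curve. Neurons from rat cortex developed networks on MEA plates under continuous 12-day exposure.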

[18] = CCTE_Shafer_MEA_dev_network_spike_duration_std: CCTE's Neural Network Formation Assay for Standard Deviation of Network Spike Duration, Shafer Lab (AID 2284052);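 further: area under curve of spike duration SD across recording days 5 to 12; hits are decreases in network spike duration SD versus DMSO vehicle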
In short: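 Read-out is the trapezoidal area-under-the-curve across recordings made on days 5, 7, 9 and 12, fitted in the negative direction against DMSO baseline. Neurons were primary rat cortical cells treated from day 0, with treatment renewed at each feed.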

[19] = CCTE_Shafer_MEA_dev_per_network_spike_spike_number_mean: CCTE's Neural Network Formation Assay for Mean Number of Spikes in a Network Spike, Shafer Lab (AID 2284053)
In short: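 Continuous twelve-day exposure of developing rat cortical networks grown over 16 microelectrodes per well; spontaneous firing is captured at four time points, and the per-network-spike spike number is integrated over development by trapezoidal AUC.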

[20] = CCTE_Shafer_MEA_dev_per_network_spike_spike_percent: CCTE's Neural Network Formation Assay for Percent of Spikes in a Network Spike, Shafer Lab (AID 2284054)
In short: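 Rat primary cortical neurons were grown on 48-well MEA plates (16 electrodes/well), exposed from plating day 0 through day 12, with treatment renewed on DIV 5 and 9. Percent of spikes within 0.05 s network-spike peaks was measured, summarised as AUC across days 5, 7, 9, 12.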

[21] = CCTE_Shafer_MEA_dev_LDH: CCTE's Lactate Dehydrogenase Assay for Cytotoxicity in the Neural Network Formation Assay, Shafer Lab (AID 2284068; active means hit-call score of the fitted dose curve at least 0.9, where 1 is the maximum;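 further: exposure for twelve days from plating with re-dosing on DIV 5 and 9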)
In short: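 Cytotoxicity companion to network-formation recordings: rat cortical neurons received compound over 12 days of development, re-dosed at DIV 5 and 9 feeds. Viability was inferred from LDH enzyme activity relative to DMSO.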

[22] = CCTE_Shafer_MEA_dev_AB: CCTE's Alamar Blue Assay for Cytotoxicity in the Neural Network Formation Assay, Shafer Lab (AID 2284083; active means hit-call score of the fitted dose curve at least 0.9, where 1 is the maximum;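 further: resazurin reduction fluorescence as viability of cultured neurons; twelve days of exposure from plating with re-dosing on DIV 5 and 9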)
In short: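 Fluorescent resazurin reduction serves as the viability read-out, with DMSO as negative control and baseline. Cells were primary rat cortical neurons grown on MEA plates and dosed from day 0 to day 12, treatment renewed on DIV 5 and 9.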

[23] = CCTE_Shafer_MEA_dev_mutual_information_norm: CCTE's Neural Network Formation Assay for Mutual Information Normalization, Shafer Lab (AID 2284091)
In short: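 Primary rat cortical neurons on PEI-coated 48-well MEA plates, 1.5 x 10^5 cells/well, exposed from day 0 through day 12 with re-dosing at DIV 5 and 9. Mutual information between electrodes recorded days 5, 7, 9, 12; trapezoidal AUC, loss-of-signal fit versus DMSO.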

[24] = CCTE_Shafer_MEA_dev_correlation_coefficient_mean: CCTE's Neural Network Formation Assay for Mean Correlation Coefficient, Shafer Lab (AID 2284093)
In short: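 Read-out: well-mean correlation coefficient of spike trains between electrode pairs, collapsed over four recording days as trapezoidal area-under-the-curve. Developing rat cortical neuron networks grown on MEAs received test chemical continuously from plating.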

[25] = CCTE_Mundy_HCI_Cortical_NOG_NeuriteLength: CCTE's Neurite Outgrowth Assay in rat cortical cells for Neurite Length, Mundy Lab (AID 2284213)
In short: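 Neurite length was read by high-content imaging of βIII-tubulin-labelled neurites in rat primary cortical cultures. Activity was fitted relative to DMSO.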

[26] = CCTE_Mundy_HCI_Cortical_Synap_Neur_Matur_NeuriteLength: CCTE's Synaptogenesis and Neurite Maturation Assay in rat cortical cells for Neurite Length, Mundy Lab (AID 2284214)
In short: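 Neurite length in rat primary cortical cultures is imaged after MAP2, synaptophysin and Hoechst staining. Dosing starts DIV 7, ending DIV 12; DMSO serves as negative control and baseline.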

[27] = CCTE_Mundy_HCI_Cortical_Synap_Neur_Matur_NeuriteSpotCountPerNeuron: CCTE's Synaptogenesis and Neurite Maturation Assay in rat cortical cells for Neurite Spot Count per Neuron Count, Mundy Lab (AID 2284215)
In short: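 Rat primary cortical cells received AraC at DIV 5, then chemicals with a media change at DIV 7, and were fixed at DIV 12. Synaptophysin puncta on MAP2-stained neurites per neuron were counted by high-content imaging, fitted relative to DMSO.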

[28] = CCTE_Mundy_HCI_Cortical_Synap_Neur_Matur_SynapseCount: CCTE's Synaptogenesis and Neurite Maturation Assay in rat cortical cells for Synapse Count, Mundy Lab (AID 2284218)
In short: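 Synapse count per neuron is measured in rat cortical neurons exposed to chemicals between DIV 7 and DIV 12, with glial growth arrested by AraC at DIV 5. Synaptophysin and MAP2 staining is imaged automatically; activity is fitted relative to DMSO.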

[29] = CCTE_Mundy_HCI_hN2_NOG_NeuriteCount: CCTE's Neurite Outgrowth Assay in human hN2 cells for Neurite Count, Mundy Lab (AID 2284219; active means hit-call score of the fitted dose curve at least 0.9, where 1 is the maximum)
In short: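 In this morphology assay, hNP1-derived neurons received test chemical 2 h post-plating and were fixed two days later in warm paraformaldehyde/sucrose containing Hoechst 33342. Neurites, labelled by rabbit anti-βIII-tubulin (1:800) and Alexa Fluor-488 (1:500), were counted automatically.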

[30] = CCTE_Mundy_HCI_hN2_NOG_NeuriteLength: CCTE's Neurite Outgrowth Assay in human hN2 cells for Neurite Length, Mundy Lab (AID 2284220; active means hit-call score of the fitted dose curve at least 0.9, where 1 is the maximum)
In short: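 Read-out is neurite length from high-content imaging of βIII-tubulin/Alexa Fluor-488-labelled neurons, referenced to DMSO controls.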

[31] = CCTE_Mundy_HCI_hN2_NOG_NeuronCount: CCTE's Neurite Outgrowth Assay in human hN2 cells for Neuron Count, Mundy Lab (AID 2284221; active means hit-call score of the fitted dose curve at least 0.9, where 1 is the maximum)
In short: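 Read-out is the number of betaIII-tubulin-positive neurons imaged by automated high-content analysis, with DMSO as negative control.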

[32] = CCTE_Mundy_HCI_Cortical_NOG_NeuronCount: CCTE's Neurite Outgrowth Assay in rat cortical cells for Neuron Count, Mundy Lab (AID 2284236; active means hit-call score of the fitted dose curve at least 0.9, where 1 is the maximum;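 further: neurons counted by imaging betaIII-tubulin and Hoechst stained cortical cells; cells exposed to compound for about 48 hours before fixation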)
In short: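 Read-out: neuron number by high-content imaging of betaIII-tubulin (Alexa Fluor-488) and Hoechst-labelled rat primary cortical cells.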

[33] = CCTE_Mundy_HCI_hNP1_Casp3_7: CCTE's Caspase-Glo 3/7 Assay in human neuroprogenitor cells for Apoptosis, Mundy Lab (AID 2284240)
In short: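 Luminescent caspase-3/7 readout, 26.5 h post-dose, in human neural progenitor cells from WA09 embryonic stem cells. Cells grew 40–44 h at 37 °C, 5% CO2 before chemical addition. Activity analysed as signal increase over DMSO baseline.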

CN1C(=O)CN=C(c2ccccc2)c2cc(Cl)ccc21
outcome [1]: inactive | outcome [2]: inactive | outcome [3]: inactive | outcome [4]: inactive | outcome [5]: inactive | outcome [6]: inactive | AC50 [7]: 3.62 µM (active) | AC50 [8]: 15 µM (active) | outcome [9]: inactive | AC50 [10]: 4.58 µM (active) | outcome [11]: inactive | outcome [12]: inactive | outcome [13]: inactive | outcome [14]: inactive | outcome [15]: inactive | outcome [16]: inactive | AC50 [17]: 3.06 µM (active) | outcome [18]: inactive | outcome [19]: inactive | AC50 [20]: 15 µM (active) | outcome [21]: inactive | outcome [22]: inactive | outcome [23]: inactive | outcome [24]: inactive | outcome [25]: inactive | outcome [26]: inactive | outcome [27]: inactive | outcome [28]: inactive | outcome [29]: inactive | outcome [30]: inactive | outcome [31]: inactive | outcome [32]: inactive | AC50 [33]: 23 µM (active)
